Results: PubChem BioAssay (Tox21)
Records with an inconclusive call do not appear. Calls of active or inactive are those of the source. Calls come from the whole dose curve; as a rule, active = well fitted curve in the direction sought with a large enough effect in the repeat runs; inconclusive = weak or mixed curves; inactive = no such curve, though single readings can be large; an effect the other way counts as inactive or inconclusive.

Legend:
[1] = A CellTox Green Cytotoxicity Assay to monitor cytotoxicity in HepG2 cells - 0 hour (AID 1224882); note: nearly all actives have a fitted effect of over 35% in size
Summary of the method: (§1)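 Cytotoxicity was tracked as dead-cell DNA fluorescence in HepG2 cells treated with test compounds at 37 C; each time-point value comes from one kinetic series spanning 0, 8, 16, 24, 32 and 40 h.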

[2] = A CellTox Green Cytotoxicity Assay to monitor cytotoxicity in HepG2 cells - 32 hour (AID 1224883); note: nearly all actives have a fitted effect of over 50% in size; note: potency is the fitted concentration of half-maximal effect
Summary of the method: as §1

[3] = A CellTox Green Cytotoxicity Assay to monitor cytotoxicity in HEK293 cells - 8 hour (AID 1224884); note: nearly all actives have a fitted effect of over 35% in size
Summary of the method: (§2)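 Real-time, in one plate: 600 HEK293 cells/well with dead-cell DNA dye, pinned compound after 5 h, 37 C incubation over 40 h; viable cells give no appreciable fluorescence.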

[4] = qHTS RealTime-Glo MT Cell Viability Assay in HEK293 cells - 8 hour (AID 1224887); note: nearly all actives have a fitted effect of over 50% in size; note: potency is the fitted concentration of half-maximal effect
Summary of the method: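 Kinetic, non-lysing viability readout. Seed HEK293 (600/well) with reagent, incubate 5 h at 37 C/5% CO2, pin 23 nL compound in DMSO, incubate at 37 C, read luminescence at 0, 8, 16, 24, 32, 40 h.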

[5] = A CellTox Green Cytotoxicity Assay to monitor cytotoxicity in HEK293 cells - 16 hour (AID 1224888); note: nearly all actives have a fitted effect of over 35% in size
Summary of the method: as §2

[6] = A CellTox Green Cytotoxicity Assay to monitor cytotoxicity in HepG2 cells - 8 hour (AID 1224890); note: nearly all actives have a fitted effect of over 45% in size; note: potency is the fitted concentration of half-maximal effect
Summary of the method: as §1

[7] = qHTS RealTime-Glo MT Cell Viability Assay in HepG2 cells - 16 hour (AID 1224885); note: nearly all actives have a fitted effect of over 50% in size; note: potency is the fitted concentration of half-maximal effect
Summary of the method: (§3)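 Cell number in HepG2 cultures estimated from NanoLuc luminescence generated by metabolic reduction of a prosubstrate by living cells. The homogeneous, nonlytic format allowed repeated reads at 0, 8, 16, 24, 32 and 40 h of compound exposure.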

[8] = qHTS RealTime-Glo MT Cell Viability Assay in HEK293 cells - 24 hour (AID 1224886); note: nearly all actives have a fitted effect of over 50% in size; note: potency is the fitted concentration of half-maximal effect
Summary of the method: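 Homogeneous bioluminescent viability format in HEK293 cells (600 cells/well). Following 5 h at 37 C/5% CO2, 23 nL compound was pintooled; the signal was measured repeatedly during 40 h incubation.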

[9] = qHTS RealTime-Glo MT Cell Viability Assay in HepG2 cells - 0 hour (AID 1224889); note: nearly all actives have a fitted effect of over 50% in size
Summary of the method: as §3

Measured: Potency

Fc1ccc([C@@H]2CCNC[C@H]2COc2ccc3c(c2)OCO3)cc1
inactive: [1] | [3] | [4] | [5] | [6]
active: [2] 26.8 µM

CN1CCN(CCC(=O)N2c3ccccc3Sc3ccc(C(F)(F)F)cc32)CC1
inactive: [3] | [5]
active: [2] 19 µM

CC(C)OC(=O)c1cc2c(OCC(O)CNC(C)(C)C)cccc2[nH]1 (centres undefined)
active: [8] 9.52 µM
inactive: [1] | [7] | [9] | [6]

Cc1cc(O)c(Cl)c(C)c1Cl
inactive: [1] | [7] | [8] | [4] | [9]
active: [2] 54.9 µM

O=S1(=O)CC(Cl)(Cl)C(Cl)(Cl)C1
active: [2] 7.76 µM | [7] 6.92 µM | [6] 13.8 µM
inactive: [1] | [9]

CN1CCC(Nc2ncc3ncnc(Nc4ccc(F)c(Cl)c4)c3n2)CC1
active: [2] 26.8 µM | [8] 9.52 µM
inactive: [1] | [3] | [5] | [6]

O=C(OCC(COC(=O)c1ccccc1)(COC(=O)c1ccccc1)COC(=O)c1ccccc1)c1ccccc1
active: [8] 48.9 µM
not listed: [4] | [5]
inactive: all other assays above

NC(=O)C1(N2CCCCC2)CCN(CCCN2c3ccccc3CCc3ccc(Cl)cc32)CC1
inactive: [1] | [9]
active: [2] 23.9 µM | [7] 23.9 µM | [8] 21.3 µM | [4] 23.9 µM

O=Cc1cc(O)ccc1Br
not listed: [2] | [8] | [9]
inactive: all other assays above

O=C1CCCc2c1cc1ccc3cccc4ccc2c1c34
active: [8] 8.82 µM
not listed: [4]
inactive: all other assays above

CCc1cc(Cc2cc(CC)cc(C(C)(C)C)c2O)c(O)c(C(C)(C)C)c1
active: [7] 49 µM | [8] 15.5 µM | [4] 13.8 µM
inactive: [1] | [3] | [9]

CSc1ccc2c(c1)C(N1CCN(C)CC1)Cc1ccccc1S2 (centres undefined)
active: [2] 23.9 µM
inactive: [1] | [3] | [4] | [5]
